Bioassay records as filed in PubChem BioAssay.
Hits are enriched below; roughly 5.7% of the tested compounds scored in any of these assays.
ssDAF-12 act: activates DAF-12 receptor from parasite S. stercoralis; HEK293 ssDAF-12/GRIP1 lit1-tk-luc reporter, luminescence; % of 3 µM dafachronic acid response; activation, % at 6.8 µM; 1% of 370,000 active; AID 652126;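 active = activation above the mean over all tested compounds plus 3 SD, cut at about 0.9% in these data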;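 also: 0% = DMSO-only wells and 100% = 3 µM delta7-dafachronic acid wells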
hgDAF12 agonist: activates the H. glycines DAF-12 receptor ligand-binding domain. 1.8% of 370,000 active. activation, % at 6.8 µM. AID 687014. HEK293 GAL4-hgDAF12 UAS-luciferase reporter, agonist luminescence; normalized to butyrate control;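 active = activation above a cutoff set at the mean of all screened compounds plus 3 SD, cut at about 10% in these data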;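 also: 0% = DMSO wells and 100% = sodium butyrate wells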
hcDAF-12 act: activators of H. contortus DAF-12 nuclear receptor; HEK293 hcDAF-12 lit1-tk-luc reporter, luminescence; 0% DMSO, 100% Δ7-dafachronic acid; activation, % at 6.8 µM; 1.4% of 370,000 active; AID 652067;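 active = activation above the mean of all tested compounds plus 3 SD, cut at about 5.5% in these data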;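 also: 100% = response to 3 µM Δ7-dafachronic acid high control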
DAX1 inh-1: NR0B1 (DAX1) inhibition; P51843; HEK293 Gal4-DAX1 luciferase reporter, luminescence; inhibition, % at 6.75 µM; 0.99% of 340,000 active; AID 504766;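 active = inhibition above the mean over all tested compounds plus 3 SD, cut at about 4.2% in these data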;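 also: 0% = DAX1-transfected cells with DMSO and 100% = empty-vector control cells with DMSO; inhibition shows as a rise in luminescence from relieved DAX1 repression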
Target sequence (P51843 207-470 limits assumed): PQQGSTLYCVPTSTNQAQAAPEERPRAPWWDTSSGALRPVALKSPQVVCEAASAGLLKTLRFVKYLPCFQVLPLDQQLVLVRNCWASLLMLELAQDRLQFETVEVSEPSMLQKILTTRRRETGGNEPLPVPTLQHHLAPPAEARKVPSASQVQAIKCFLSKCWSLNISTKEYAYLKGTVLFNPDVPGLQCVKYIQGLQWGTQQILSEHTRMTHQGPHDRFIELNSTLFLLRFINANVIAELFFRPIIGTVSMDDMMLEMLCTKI
DAX1 inh-2: DAX1 (NR0B1) inhibition, primary screen. HEK293T StAR-luciferase reporter, SF-1/DAX-1 repression relief. inhibition, % at 6.8 µM. 1.1% of 370,000 active;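 active = inhibition above the mean over all tested compounds plus 3 SD, cut at about 3.6% in these data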;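 also: 0% = DAX-1 cells with DMSO and 100% = cells lacking DAX-1 with DMSO; higher inhibition means more luminescence from relief of DAX-1 repression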
AHR act: activates the human aryl hydrocarbon receptor. P35869. 2.5% of 320,000 active. activation, % at 5 µM. AHR-responsive luciferase reporter cells, luminescence; in the data active = activation above about 47%;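 also: 0% = vehicle wells and 100% = reference agonist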
DAX1 conf: NR0B1 (human) inhibition, confirmation; shares compounds with DAX1 inh-2; HEK293T StAR-promoter luciferase reporter, SF-1/DAX-1 repression; inhibition, % at 6.8 µM; 87% of 2,400 active; AID 652134;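 active = inhibition above the average of every tested compound plus 3 SD, cut at about 3.8% in these data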;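 also: 0% = DAX-1 cells with DMSO and 100% = no DAX-1 control cells with DMSO; active compounds raise luminescence by relieving repression of the StAR reporter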
SF1 mutant ctr: nonselective inhibitor or artifact in SF-1 mutant DAX1 counter-screen. shares compounds with DAX1 inh-2. HEK293 StAR-luciferase, SF-1 AF2 mutant, luminescence. inhibition, % at 6.8 µM. 78% of 2,400 active;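 active = inhibition above the mean of all tested compounds plus 3 SD, cut at about 3% in these data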;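 also: 0% = DAX-1 transfected cells with DMSO and 100% = cells without DAX-1 with DMSO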
LXR ag: counter-screen for hcDAF-12 agonists: agonists of human LXR-beta; 3,400 tested, under 10 active; activation, % at 6.8 µM; shares compounds with hcDAF-12 act; HEK293 Gal4-LXR tk-luc reporter, luminescence, 24 h; normalized: DMSO 0%, positive control 100%; AID 743027;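 active = mean percent activation of the reporter above a cutoff set as the average over tested compounds plus their standard deviation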
hcDAF12 ag: confirmation of H. contortus DAF-12 agonists; activation, % at 6.8 µM; 61% of 3,400 active; shares compounds with hcDAF-12 act; HEK293 hcDAF-12 lit1-tk-luc reporter, luminescence; % of Δ7-dafachronic acid response;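 active = mean activation across triplicate tests above the threshold derived from the earlier primary screen, cut at about 5.5% in these data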;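 also: 0% = DMSO only wells and 100% = 3 µM Δ7-dafachronic acid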
hgDAF12 ag: confirmation of H. glycines DAF-12 agonists; shares compounds with hgDAF12 agonist; HEK293 GAL4-hgDAF12 luciferase reporter, agonist mode; percent of butyrate response; activation, % at 6.8 µM; 80% of 3,300 active;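 active = mean activation over triplicate wells above the hit cutoff derived from the earlier primary screen, cut at about 11% in these data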;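 also: 0% = DMSO low control and 100% = 2 mM sodium butyrate high control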
LXRb DAF12 ctr: LXR-beta agonism as DAF-12 counter-screen. activation, % at 6.8 µM. 3,300 tested, under 10 active. HEK293 Gal4-LXR luciferase reporter, 24 h. shares compounds with hgDAF12 agonist;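 active = mean activation of the triplicate above a set limit carried over from the primary screen, none filed active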
* hit, by the source's call.

O=C(COCc1ccccc1)N[C@@H]1c2ccccc2CC[C@@H]1OCc1ccccc1 was read as ssDAF-12 act -1, hgDAF12 agonist 2, hcDAF-12 act 0, DAX1 inh-1 0 and DAX1 inh-2 1.
`Cc1ccc(NC(=O)c2ccn(C)n2)c(Br)c1` gave ssDAF-12 act 1, hgDAF12 agonist 15*, hcDAF-12 act 3, DAX1 inh-1 0, DAX1 inh-2 5.9*, AHR act 0, DAX1 conf 13*, SF1 mutant ctr 8.8*, hgDAF12 ag 16* and LXRb DAF12 ctr 1.
`O=C(Nc1ncccc1O)c1cc2ccccc2o1` gave ssDAF-12 act 1, hgDAF12 agonist 39*, hcDAF-12 act 8.6*, DAX1 inh-1 1, DAX1 inh-2 27*, AHR act 31, DAX1 conf 27*, SF1 mutant ctr 14*, LXR ag 1, hcDAF12 ag 5, hgDAF12 ag 29* and LXRb DAF12 ctr 1.
For Cc1cnc(C2OCCO2)c2cccc([N+](=O)[O-])c12 the results were ssDAF-12 act -1, hgDAF12 agonist -2, hcDAF-12 act -1, DAX1 inh-1 1 and DAX1 inh-2 -1.
C/C(CC(=O)Nc1ccccn1)=N\NC(=O)C(=O)Nc1cccc(C)c1 was read as ssDAF-12 act -2, hgDAF12 agonist -1, hcDAF-12 act -1, DAX1 inh-1 0, DAX1 inh-2 0 and AHR act -3.
Screening Cc1csc(NC(=O)c2cc3ccccc3o2)n1 returned ssDAF-12 act 2.5*, hgDAF12 agonist 18*, hcDAF-12 act 12*, DAX1 inh-1 -1, DAX1 inh-2 8.6*, AHR act 22, DAX1 conf 15*, SF1 mutant ctr 6.1*, LXR ag 2, hcDAF12 ag 8.9*, hgDAF12 ag 19* and LXRb DAF12 ctr 1.
CC(=O)Nc1nn(C)c2nc3ccc(C)cc3cc12 was read as ssDAF-12 act -1, hgDAF12 agonist -1, hcDAF-12 act -2, DAX1 inh-1 -1, DAX1 inh-2 0 and AHR act 20.
`CCOC(=O)C(C(=O)Nc1nc2ccccc2s1)C1CCCCC1` (stereo not drawn) gave ssDAF-12 act 0, hgDAF12 agonist 3, hcDAF-12 act 2, DAX1 inh-1 3, DAX1 inh-2 0 and AHR act 13.
`Cc1ccn2cc(-c3cc4ccccc4oc3=O)nc2c1` gave ssDAF-12 act 1.7*, hgDAF12 agonist 24*, hcDAF-12 act 11*, DAX1 inh-1 0, DAX1 inh-2 12*, DAX1 conf 12*, SF1 mutant ctr 4.7*, LXR ag 1, hcDAF12 ag 6.9*, hgDAF12 ag 12* and LXRb DAF12 ctr 1.
`COCCNC(=O)C1CC(c2ccccc2[N+](=O)[O-])=NO1` (stereo not drawn) gave ssDAF-12 act -1, hgDAF12 agonist 1, hcDAF-12 act -1, DAX1 inh-1 2, DAX1 inh-2 0 and AHR act 3.
COc1ccc2c(c1)c(=O)c(C(=O)O)c(-c1ccc3c(c1)OCO3)n2C was read as ssDAF-12 act -1, hgDAF12 agonist -2, hcDAF-12 act -1, DAX1 inh-1 0, DAX1 inh-2 1 and AHR act 0.
`Oc1ccccc1C=NNc1nc2ccccc2s1` gave ssDAF-12 act 3.0*, hgDAF12 agonist 22*, hcDAF-12 act 16*, DAX1 inh-1 4.4*, DAX1 inh-2 5.5*, DAX1 conf 11*, SF1 mutant ctr 8.6*, LXR ag 2, hcDAF12 ag 17*, hgDAF12 ag 19* and LXRb DAF12 ctr 1.
Screening CCN(CC)S(=O)(=O)c1cccc(C(=O)NC2=NCCS2)c1 returned ssDAF-12 act 0, hgDAF12 agonist -2, hcDAF-12 act -2, DAX1 inh-1 1, DAX1 inh-2 0 and AHR act 0.
Screening COc1ccc(C(=O)NN/C(=N/S(=O)(=O)c2ccc(C)cc2)c2ccccc2)cc1 returned ssDAF-12 act 0.9*, hgDAF12 agonist 14*, hcDAF-12 act 3, DAX1 inh-1 3, DAX1 inh-2 4.6*, AHR act 3, DAX1 conf 9.2*, SF1 mutant ctr 4.4*, hgDAF12 ag 19* and LXRb DAF12 ctr 1.
For O=C(NN=C1C2CC3CC(C2)CC1C3)c1cccs1 the results were ssDAF-12 act 0, hgDAF12 agonist 14*, hcDAF-12 act 5, DAX1 inh-1 3, DAX1 inh-2 7.4*, AHR act 4, DAX1 conf 3, SF1 mutant ctr 1, hgDAF12 ag 1 and LXRb DAF12 ctr 0.
`Cc1csc(NC(=O)c2ccc(C)c([N+](=O)[O-])c2)n1` gave ssDAF-12 act 1, hgDAF12 agonist 15*, hcDAF-12 act 12*, DAX1 inh-1 -1, DAX1 inh-2 5.9*, AHR act 17, DAX1 conf 7.7*, SF1 mutant ctr 4.7*, LXR ag 2, hcDAF12 ag 10*, hgDAF12 ag 18* and LXRb DAF12 ctr 1.
O=C(O)c1ccc(N/N=C/c2ccc3nccnc3c2)cc1 was read as ssDAF-12 act -4, hgDAF12 agonist -14, hcDAF-12 act -6, DAX1 inh-1 -8, DAX1 inh-2 -2 and AHR act -10.
O=C(Cc1ccccc1)Nc1ccc(N2CCCCC2)cc1 was read as ssDAF-12 act 1.7*, hgDAF12 agonist 25*, hcDAF-12 act 5, DAX1 inh-1 2, DAX1 inh-2 5.1*, AHR act 13, DAX1 conf 14*, SF1 mutant ctr 7.3*, hgDAF12 ag 18* and LXRb DAF12 ctr 1.
